m5-HT2A agonist: mouse HTR2A agonism via beta-arrestin recruitment. 360,000 compounds, 0.66% hits. activation, % at 7.6 µM. CHO-K1 mHTR2A beta-arrestin complementation, luminescence; percent of 30 µM serotonin response. P35363;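 active = activation above a run cutoff, the mean activation of all tested compounds plus 3 SD, cut at about 14% in these data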
Target sequence (P35363 whole entry, looked up): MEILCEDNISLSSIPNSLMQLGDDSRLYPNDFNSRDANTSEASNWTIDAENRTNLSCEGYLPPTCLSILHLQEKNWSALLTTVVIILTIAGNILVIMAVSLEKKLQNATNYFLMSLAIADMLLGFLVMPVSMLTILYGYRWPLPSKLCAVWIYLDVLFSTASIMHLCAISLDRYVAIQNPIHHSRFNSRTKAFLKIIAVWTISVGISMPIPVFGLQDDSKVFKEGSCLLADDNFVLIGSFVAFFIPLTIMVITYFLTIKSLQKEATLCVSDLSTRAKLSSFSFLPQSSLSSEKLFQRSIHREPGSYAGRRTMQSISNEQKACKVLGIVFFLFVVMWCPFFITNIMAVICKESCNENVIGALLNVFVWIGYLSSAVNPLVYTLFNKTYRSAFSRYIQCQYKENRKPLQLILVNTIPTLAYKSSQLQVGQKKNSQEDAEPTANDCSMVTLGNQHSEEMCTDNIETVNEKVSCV
GC-A act: GC-A (human) enzyme activation. P16066. HEK293 GC-A cells, cGMP TR-FRET, EC30 ANP; 0% at EC30 ANP, 100% saturating ANP. activation, % at 10 µM. 370,000 compounds, 0.14% hits; in the data active = activation above about 40%
MsrA inh: bovine MsrA inhibition; purified bovine MsrA, absorbance read-out; AID 651718; inhibition, % at 15.5 µM; 360,000 compounds, 0.75% hits; in the data active = inhibition above about 4.5%
GC-B act: GC-B (human) receptor activation | P20594 | HEK293-GC-B cells, CNP EC30, cGMP TR-FRET; 0% at EC30 CNP, 100% saturating CNP | activation, % at 10 µM | 370,000 compounds, 0.11% hits | AID 1920062;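 active = activation at 10 µM reaching about 35% in either raw or pattern-adjusted values, limit read from the data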
MsrA act: activators of bovine methionine sulfoxide reductase A | purified bovine MsrA, absorbance read-out | activation, % at 10.6 µM | 360,000 compounds, 0.3% hits | AID 602163; in the data active = activation above about 7.5%
Numbers stand for hits; - = inactive; . = not tested or not shown. Hits are enriched below; roughly 1.8% of the tested compounds scored in any of these assays.

SMILES | m5-HT2A agonist | GC-A act | MsrA inh | GC-B act | MsrA act
Cc1ccc(C(=O)CCS(=O)(=O)c2ccc(Cl)cc2)cc1 | - | 52 | - | - | -
COCCNC(=O)c1cccc2c(-c3cccc(C(N)=O)c3)coc12 | - | - | - | - | -
CCOC(=O)C1C(=O)C=C(C)C(C(=O)OCC)C1c1cccc([N+](=O)[O-])c1 (stereo not given) | - | - | 4.6 | - | -
C(=N\n1cncn1)/c1ccc(N2CCOCC2)cc1 | - | - | 5.3 | - | -
CC(=O)c1c(N)nc2n(c1=O)CCCCC2 | - | - | - | 112.3 | -
CN(C)c1ccc(C2N3CC4(C)CN2CC(C)(C3)C4O)cc1 (stereo not given) | - | - | 5.5 | - | -
CC1(C)Cc2c(c(N3CCOCC3)nc3sc4c(NCc5ccccc5)nnnc4c23)CS1 | - | 47.2 | - | 49.6 | -
NC(=O)c1cccc(-c2coc3c(C(=O)NCc4ccccc4)cccc23)c1 | - | - | - | 37 | -
O=C(OC1CCOC1=O)c1cc(-c2cccs2)nc2ccccc12 (stereo not given) | - | 51 | - | - | -
Cc1cc(NC(=O)c2ccc([N+](=O)[O-])cc2)no1 | - | - | - | - | -
CCOC(=O)C(Cc1ccccc1)P(=O)(OCC)OCC (stereo not given) | . | - | . | - | .
CC1CN(c2nn3c(=O)c4ccccc4nc3c3ccccc23)CC(C)O1 (stereo not given) | - | - | - | - | 9.7
Cc1[nH]nc(-c2ccc(O)c(C)c2O)c1Oc1ccccc1 | - | 79 | - | - | -
CN(CCO)c1ccc2c(c1)Oc1ccccc1CN(Cc1cn(Cc3ccc(C(F)(F)F)cc3)nn1)S2(=O)=O | . | - | . | - | .
CCCCCCn1cc(C(=O)O)c(=O)c2cc(F)c(N3CCN(C)CC3)cc21 | 16 | . | . | . | -
CN1CC=C(c2ccccc2)N(c2ccccc2)C1=O | . | - | . | - | .
COC(=O)[C@H](CC(C)C)N(CCCc1cn(Cc2ccccc2)nn1)S(=O)(=O)c1ccc(F)cc1Br | . | - | . | - | .
NS(=O)(=O)c1ccc(NC(=O)COC(=O)COc2ccc3ccccc3c2)cc1 | 17.4 | - | - | - | -
COC(=O)[C@]12C[C@H](CC(=O)NCc3cccc4ccccc34)C(=O)N(Cc3ccc(Cl)cc3Cl)C1=C[C@H](COCc1ccccc1)O[C@@H]2C | . | - | . | - | .
CCn1cnc2c1c(=O)n(Cc1csc(-c3ccccc3)n1)c(=O)n2Cc1ccccc1 | - | - | - | 51 | -
COC(=O)[C@]12C[C@H](CC(=O)NCC34CC5CC(CC(C5)C3)C4)C(=O)N(Cc3ccc(Cl)cc3Cl)C1=C[C@H](C(C)(C)C)O[C@@H]2C | . | - | . | - | .
Cc1ccc(SCC(=O)Nc2ccc(S(=O)(=O)Nc3ncccn3)cc2)cc1 | - | - | - | - | -
CN(Cc1ccccc1F)C(=O)C1C2C=CC3(CN(Cc4ccccc4)C(=O)C13)O2 (stereo not given) | . | - | . | - | .
CC(=O)N1CCc2c1cccc2S(=O)(=O)NC(CC(C)C)C(=O)Nc1ccc(F)cc1Cl (stereo not given) | . | - | . | - | .
COc1ccc(-c2nc3cnccn3c2Nc2ccc3c(c2)OCO3)cc1 | - | 52.0 | - | 46.9 | -
SMILES | m5-HT2A agonist | GC-A act | MsrA inh | GC-B act | MsrA act
Cc1ncsc1CCOC(=O)C12CC3CC(CC(C3)C1)C2 | 16 | - | - | - | -
Cc1ccc(Cc2c(-c3ccc(C)cc3)nc3ccc(Cl)cn23)cc1 | - | - | - | 37 | -
CCOC(=O)c1ccc(Oc2cc(C)nc(SC)n2)cc1 | - | - | - | - | -
NS(=O)(=O)c1cccc(NC(=O)COC(=O)COc2ccc3ccccc3c2)c1 | - | - | - | - | -
CCOC(=O)CC[C@@H]1CC[C@]2(CCCN(C(=O)C(C)(C)C)C2)O1 | . | - | . | - | .
CCCCNC(=S)N/N=C/c1ccc(C)s1 | - | - | 4.7 | - | -
CCCn1c(O)c2ccc(C(=O)N=NC(=O)c3cccnc3)cc2c1O | 20.8 | - | - | - | -
CS(=O)(=O)c1ccc2nc(NC(=O)c3ccc(Cn4cc(Br)cn4)o3)sc2c1 | - | - | 5.4 | - | -
Fc1ccccc1-c1ccc(/C=N/Nc2nc3ccccc3[nH]2)o1 | - | - | - | - | -
COc1ccc2cc(C(=O)/C=C/c3cc(OC)c(OC)c(OC)c3)ccc2c1 | - | - | - | - | -
O=C(/C=C/c1ccco1)NC(=S)NNC(=O)c1ccco1 | - | - | 6.6 | - | -
O=c1[nH]c(CSc2nnnn2-c2ccc(Cl)cc2)nc2ccccc12 | - | - | - | - | -
CCCCn1cnc2c(=S)nc(N)[nH]c21 | - | 79.1 | - | 79.5 | -
COc1cccc(CNc2ncnc3ccc(-c4c(C)noc4C)cc23)c1 | - | 51 | - | 56 | -
NC(=S)N/N=C1\CC(c2ccc3c(c2)OCCO3)Oc2ccc(F)cc21 (stereo not given) | - | - | - | 41.7 | -
CN1CCN(C(=S)c2ccc(-c3cc(Cl)ccc3Cl)o2)CC1 | - | - | - | 50 | -
O=C(Nc1scc(-c2ccccc2)c1C(=O)O)c1ccccc1Cl | - | - | - | - | -
Cc1nnc(SCC(=O)N2CCN(S(=O)(=O)c3ccccc3)CC2)n1Cc1ccccc1 | - | - | - | - | -
CN(C)c1cccc(/C=C2\CC3(OC(=O)c4ccc(F)cc4)CCCN2C3)c1 (stereo not given) | . | - | . | - | .
CCCOc1ccc(/C=c2\sc3ncnn3c2=O)cc1 | - | 69 | - | - | -
COc1cc(OC)cc(C(=O)/C=C2\Sc3ccccc3N2C)c1 | - | - | - | - | -
O=C1OCCC1Sc1nc(-c2ccccc2)cs1 (stereo not given) | - | 72 | - | - | -
COc1ccc(S[C@]2(C(=O)N3CCN(C(C)=O)CC3)CC(=O)N(C(=O)/C=C/c3ccccc3)[C@@H]2c2ccc(OC)cc2)cc1 | . | - | . | - | .
Cc1ccc(S(=O)(=O)CCC(=O)c2ccc(F)cc2)cc1 | - | 71 | - | - | -
CCN1CCN(c2cc(C)c3cc(NC(=O)c4ccc(OC)c(OC)c4)ccc3n2)CC1 | - | - | - | 46.8 | -
SMILES | m5-HT2A agonist | GC-A act | MsrA inh | GC-B act | MsrA act
CCOC(=O)/C(C#N)=C/c1ccc(-c2ccsc2C(=O)OC)o1 | - | - | - | - | -
CCOC(=O)CS(=O)(=O)c1nc(-c2ccccc2)cc(C(F)(F)F)n1 | - | 54 | - | - | -
COc1ccc(/C=C(\C#N)C(=O)N=CN(C)C)cc1 | - | - | - | - | -
CCn1cnc2c1c(=O)n(Cc1cccc([N+](=O)[O-])c1)c(=O)n2Cc1ccccc1 | - | - | - | 41 | -
CCOC(=O)CN1N=C(/C=C/c2ccc(OC)cc2)CCC1=O | - | - | 6.1 | - | -
Cc1ccc(S(=O)(=O)c2nnn3c2nc(N2CCOCC2)c2ccccc23)cc1 | - | - | - | 38 | -
CCOC(=O)c1cnc(-n2cc(C)cn2)nc1NCc1ccc2c(c1)OCO2 | - | - | - | 44.5 | -
COc1ccccc1CNC(=O)C(=O)NCC1OCCCN1S(=O)(=O)c1cccs1 (stereo not given) | 16.6 | - | - | - | -

Screening results from PubChem.
